Measured values: the supplement of paper PMC12632987
The full ranking holds about 4,500 sequences; the median of “median log2 fold change of GCK-ALFA target abundance (FLAG IP / Myc IP barcode read proportion)” is about 0.078, and the lowest 2% start at about -0.6. This excerpt belongs to a sample that is enriched for the lowest values.

B1: GBRAP_184_5076 (protein)
chain: AVLEETLRVEDLEEARARLAALRERVADFRGTLVVLVEMPEFERETARAVLEGLAAMKAAGYVTDVTVGFDAPLTEEQVDFVVDTADALGVKVTLALPEE
B2: GBRAP_35_5513 (protein)
chain: SSIDTETEMLVSTLEDATLAVEDLDPETLKKIVESLAELAREFILQNKNDLEALKRVKEELEKLAEALRKRGLDDPLIKEALEKVEEVIKLAEEEIKKIE
B3: GBRAP_160_4713 (protein)
chain: SETAEERKKYVDEEFERAKKLIEGETIEQRAIIVEGTVGEIIMEFVEDEKATDELIDEVIEIGDELVKTILENPNLTLEEIKELIDEAREKMKEAIDKHL
B4: GBRAP_78_6743 (protein)
chain: KAEEVIDETIETLNEALKALSSKPIEEVGDAMLHLLDASEALIEAEEEGFPLEYIEEAARHLAAAIAEIEAKGIELPAEIMAALKASLEALKALAAEKKA
B5: GBRAP_128_3161 (protein)
chain: AVEEAKKKTKELMEKIKNSSLEEVEKLAKELVEMMKTASDEEVEAMAEVILEELPKLSAEKLEILADVLEEKMPELSPFGQNQAADVLVEALNEAEELEE
B6: GBRAP_78_6611 (protein)
chain: ETKEKILKLLEEAEELAREVRKLAPEVAEQAAELEVLLGTAIYMVDTGSESKEEILETLEEAEKAAKELKKLVEGLAEEVQKLVKEALEKIKEAIKLLKE
B7: GBRAP_160_4329 (protein)
chain: SEEFEKLIEFIDEEFEETKELIKGLSLEQVKVLIEGTFGEIIMEMSENESISDELVDFVVAERDALLATLDANPDLSEEEIKALIDEARERIKEALKKEA
B8: GBRAP_125_3105 (protein)
chain: MEEEILEALKLLAKALGFDDEDAEEAARLAREFSVKMTLYALLKAEGEEELADLVEKLTEEQAKKVLLKVAEWLKKNPNATKEEVLKKLKEVILEELEKA
B9: GBRAP_125_3108 (protein)
chain: SEEEILEALKRLAKALGFSEEEAEEAAELARKFSVKQTLYALFLAEGEEELADLVEKLTEEQAKRALLKLAKWLEENPNATKEEVLEQAKKILEEELAKQ
B10: GBRAP_9_7175 (protein)
chain: LKEAAKKAIEGLKEAKEFALEVVPEEKKEEINAAFDELIETVKKMQADDSVTKEEFRETLEKGFDKIIELAKKNLDPEIAAIVETELLTIKAEVDELLDE
B11: GBRAP_160_3978 (protein)
chain: SEEIEKLKKEIKELAEEAKELIEGESYEERLTIVRVMFGEILMLLMSNENVSDETEEEVAKVGDETIAYLEANPDLTEEEIKELIKEAEKKIFEILEKNE
B12: GBRAP_160_4224 (protein)
chain: METVEKLVKIFRENFEEALELIEGESLEEQKVILDVAAGEVILEAEEIEEATEEMVEIVDKKAEEAREELLEAREASKEEKRKLIEEHAEKLRKELEKVA
B13: GBRAP_74_6499 (protein)
chain: SAATEAAAEEFAALLRAGASYEELMAHLAKMNVEALNAAVIKATEVARANADELTEEQIDALAELADRVFAESEDPEAIKAAGELVKILYERELRLEAER
B14: GBRAP_74_6501 (protein)
chain: AAADEAAAEEFAELLRRGASYEELMAHIAEMNVAALDLAVIKATEEARENAEKLTEEQIDALAELADRVFAESENPEAIAAAGELVKILYETEERRRAEE
B15: GBRAP_26_5460 (protein)
chain: MEEAERAAEAEVRAIAARLPDPRVAAAVVAEFSTELLEAEEAIENGEDPKEAFRKAREEFLAEARELMEEAGLSPEEIAAFEAELSAVFDKLEAEVLAEL
B16: GBRAP_52_6294 (protein)
chain: SMEEVEKKAKEIVELVKEGKLEEAIELAKKFVEENSLEEALELGKLLIEKIEELTPEEAELMLEVIEALAEEIEKEFGAEEEADILEAEAAAAAYKVLQK
B17: GBRAP_160_4717 (protein)
chain: SETAEKLKEYVDEEFDEAEELMKGESIEQRAIILEGTVGEIIMELFENPDASDELIDEVLKIGDEAVATLKANPDLSDEEIEELLDEARDKMKEAIDKHL
B18: GBRAP_137_3636 (protein)
chain: PNVTITTKTEDDLVEINIEFDDPELAEEVAELIEDVAHKHGALALSIEINEDGTLDATIWVPKEKAQALLDALIKALKEKFNATVTVIDEDTGEVKTIKA
B19: GBRAP_137_3623 (protein)
chain: KKVKITFYEEDGVAIAEITADTSVDKEKVLEIVEEVAEKHGVKLVVALTEPDEPAVFYLVGTPEQVIAAVKELIKRLKEELGIEVELSSEGAEELVEEVK
B20: GBRAP_137_3622 (protein)
chain: KKVTITFYEEDGVAIAEITADTSVDKEKVLALVEEVAEEHGVQLVEALVEPDEPLVLYLVGTPEQVIAAVKDLIERLKSELGIEVVLESEGAEELVEEVK
B21: GBRAP_160_4497 (protein)
chain: SERKERAKERARELVEEAAEAIREEEGEGKEQIARAYAGDIALELLELGVVSEEQEEEVLRLAEEGFRRMVEASEKGEEELERAAEELKRRLEELIEEFA
B22: GBRAP_160_4123 (protein)
chain: KEKKRKTLLDSAKDVEETLKIIEDLSPEEAGTLAIVTLGQILLDNDELDDEFPEIEKLADEAIEKLRETAKTDPEKLKELSKELLEEIRELLLKKAEELK
B23: GBRAP_52_5921 (protein)
chain: SDEEARALAEAILEAALAGREDELRALIKRLVEEKSLEEIKRVIEELARLTAELGPEHYDLFADIMDLLLDAAEEAGRDVEEVDYAIAEAAGLLYDAEQA
B24: GBRAP_160_4321 (protein)
chain: SALMEELKKEIEEIAEEAKELIEGESPEQRRTIVKVALGEILLLAIENPEISDELEDKIAEIADAAEAELDANPDLSEEEVKELLEKAVKEILELIEKEE
B25: GBRAP_160_3995 (protein)
chain: SEKKKKLLEKIKEILEETYELMKGESPEERLAIARVAAGDILLELFESELVSDETEEKIDEVLDEFVATVEANPDMSDEELKELLEETLEKIEKIIEENS
B26: GBRAP_160_4762 (protein)
chain: KEELKKLKEEIEEIFKEHIELLKEVPKEKAVTVVEGAMGEVLMLAFSSEAVSDELEEKIGEIMDEAVERAKENKDAPVEVHIKILEEAREKILELIEEEI
B27: GBRAP_52_6056 (protein)
chain: MEARIEALARAIAAAIAAGDLDAALALLREAIATLTPEEIRRTLQLAARLVAGLGEEAHERFVELLDEAHELMIEAGISEEEADIIVGDAEAALARAVAA
B28: GBRAP_117_2594 (protein)
chain: SATLEEVRKRVEELVERIRKALEEMKTLSEEERKRLREELLEEATKEVKEMLKLTDAETVEEFFAEALADLSPEERVEAYIIFEEALADAEDELKEEEEA
B29: GBRAP_128_3594 (protein)
chain: SVEEVRAYVREALAAMKEADAETRREIADALMERLLTLSDEEQRAAFETIEELLPELSAEDLDILADALREHRPRFSPEGANLAADVEVEALNEREELEE

biological target: GABARAP, O95166; assay: median log2 fold change of GCK-ALFA target abundance (FLAG IP / Myc IP barcode read proportion) (log2 ratio); each designed protein is fused to an ALFA-tag nanobody in HEK293 cells to bring the named protein to FLAG-tagged glucokinase (GCK); Myc marks an untargeted standard; higher = target protein stabilised (more abundant); settings: target protein: 3xFLAG-MCP-GCK-ALFA reporter; HEK293 landing pad (RPLP)
Summary of the method: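 The readout is target abundance, the per-binder median log2 ratio of FLAG to Myc barcode read proportions. It came from HEK293 landing-pad cells carrying a recombined ALFA-nanobody-fused binder library, induced with 2 μg mL^−1 doxycycline and transfected with a plasmid for a FLAG-tagged target and a Myc-tagged standard. After 48 h, lysates were immunoprecipitated with anti-FLAG and anti-Myc, and circular RNA barcodes were reverse transcribed, amplified and sequenced. Each barcode needed a proportion of at least 10^−7 in both replicates and each binder at least 3 barcodes per replicate, a pseudocount of 10^−6 was added, and the replicates were pooled.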

Sequence of GABARAP, O95166 (O95166 whole entry, the tested form may be a part): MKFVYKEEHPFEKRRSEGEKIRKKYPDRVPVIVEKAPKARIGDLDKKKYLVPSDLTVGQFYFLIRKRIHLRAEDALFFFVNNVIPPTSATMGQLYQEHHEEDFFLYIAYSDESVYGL

For B1, which “median log2 fold change” value is on record?
Its value is 0.0481.

Which “median log2 fold change” value does the source give for B2 here?
Its value is 0.222.

With B3 as the binder, how does the “median log2 fold change” value read?
Its value is -0.628.

B4 was tested. Which “median log2 fold change” value did it give?
Its value is -0.0804.

Which “median log2 fold change” value does the source give for B5 here?
Its value is 0.0696.

Which “median log2 fold change” value does the source give for B6 here?
The value was 0.172.

Which “median log2 fold change” value does the source give for B7 here?
Its value is -0.22.

For B8, which “median log2 fold change” value is on record?
Its value is -0.694.

B9 was tested. Which “median log2 fold change” value did it give?
Its value is -0.437.

How did the “median log2 fold change” value turn out when B10 was run?
The value was 0.286.

Which “median log2 fold change” value does the source give for B11 here?
Its value is 0.206.

B12 was tested. Which “median log2 fold change” value did it give?
The value was -0.617.

Which “median log2 fold change” value does the source give for B13 here?
The value was -0.772.

How did the “median log2 fold change” value turn out when B14 was run?
The value was 0.0485.

B15 was tested. Which “median log2 fold change” value did it give?
The value was 0.197.

B16 was tested. Which “median log2 fold change” value did it give?
The value was 0.0653.

How did the “median log2 fold change” value turn out when B17 was run?
The value was -0.000956.

B18 was tested. Which “median log2 fold change” value did it give?
The value was -0.117.

For B19, which “median log2 fold change” value is on record?
The value was -0.628.

With B20 as the binder, how does the “median log2 fold change” value read?
Its value is -0.288.

For B21, which “median log2 fold change” value is on record?
Its value is 0.292.

For B22, which “median log2 fold change” value is on record?
Its value is 0.128.

For B23, which “median log2 fold change” value is on record?
Its value is -0.394.

Which “median log2 fold change” value does the source give for B24 here?
The value was -0.0253.

How did the “median log2 fold change” value turn out when B25 was run?
The value was -0.00842.

With B26 as the binder, how does the “median log2 fold change” value read?
Its value is 0.0708.

For B27, which “median log2 fold change” value is on record?
The value was -0.851.

For B28, which “median log2 fold change” value is on record?
Its value is 0.152.

Which “median log2 fold change” value does the source give for B29 here?
The value was -0.0656.
